The full ranking holds about 68,000 sequences; the median of “fluorescence intensity (a.u.)” is about 9,100, and the highest 2% start at about 16,000. Only a selection was taken, and the highest values are over-represented in it overall.

Chain of OsWRKY34 (Q0JBA9 entry or part of it): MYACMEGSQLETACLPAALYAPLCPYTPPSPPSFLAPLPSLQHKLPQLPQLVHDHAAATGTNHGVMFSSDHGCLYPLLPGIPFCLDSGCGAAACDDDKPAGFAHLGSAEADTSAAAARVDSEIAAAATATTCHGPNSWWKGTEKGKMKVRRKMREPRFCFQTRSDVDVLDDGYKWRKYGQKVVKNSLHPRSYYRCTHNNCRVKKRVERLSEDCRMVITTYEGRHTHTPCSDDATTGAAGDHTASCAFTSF

The target of this assay is OsWRKY34 (Oryza sativa, UniProt Q0JBA9 1-250). Nature of the assay: protein-binding microarray (RPBM); PBS, 2% BSA, 51.3 ng/ul salmon testes DNA, 50 uM zinc acetate, 200 nM TF, 25 C, 1 h; high values mean tight binding. The note with it: protein: recombinant; tags: N-terminal polyhistidine and DsRed monomer fusion (pET32a); label: CyDye5-dUTP incorporated in the synthesized complementary strand; 3' TTTTT single-stranded linker to array surface; dsDNA, one strand shown. In short, it runs like this:
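Using Ni–NTA, transcription factors fused N-terminally to polyhistidine and DsRed were purified after expression in E. coli BL21-CodonPlus. These were incubated at 200 nM with a blocked, double-stranded custom Agilent array for 1 h at 25 °C in a buffer containing 50 µM zinc acetate, and the array was washed. The binding signal is per-feature fluorescence intensity (arbitrary units) on an Axon 4000B scanner.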
Take “GGTTGGCAGCGGCGGCGGAGGTGGGGAGAGGCGGGTGGTTCGGAGTCACCTAGTGCAG”: the binding signal is 13600 fluorescence intensity (a.u.).

Consider “CTTGGATTCTGAGGTGGGCTTGAACTTGATATGAATTAGGCGGAGTCACCTAGTGCAG”, for which the binding signal is 8100 fluorescence intensity (a.u.). The value for “CACTTCTTTTCTCTATGGCGGCATCTGAATCTATGTGGATCGGAGTCACCTAGTGCAG” was 9450 fluorescence intensity (a.u.); that for “TGGATACTTGGCGTTGGTGGGCTGGTTCTTATTGGATACGCGGAGTCACCTAGTGCAG” was 8120 fluorescence intensity (a.u.); that for “CGCATCTCGTTTTCTCTTTATTTGTTTCTTCTTTCGCTTTCGGAGTCACCTAGTGCAG” was 13800 fluorescence intensity (a.u.).

Consider “ACCATTAACTTTTTCTTAATTCGTTTCACTATTTTTTTAACGGAGTCACCTAGTGCAG”, for which the binding signal was 9500 fluorescence intensity (a.u.).

As to “CTCTAATTTTCTTTGCGTGTTCCATCATCAATATGGTATTCGGAGTCACCTAGTGCAG”, the binding signal was 10700 fluorescence intensity (a.u.). The value for “GCTCAGCTCTTCACTTCTGCTGCATTCACACCACCACACTCGGAGTCACCTAGTGCAG” was 9310 fluorescence intensity (a.u.).

On to “CATCCGACCTCAACTCCTCTGTCCTCTACTACGCATCTCTCGGAGTCACCTAGTGCAG”, for which the binding signal is 14100 fluorescence intensity (a.u.).

As to “AATTTCGTTTTTAATACGCCCAGTGAAATTTGCTGTCTAGCGGAGTCACCTAGTGCAG”, the binding signal is 17500 fluorescence intensity (a.u.). The value for “GTTGACTTTTTTTCACATGTTTGACCATTCATCTTATTCACGGAGTCACCTAGTGCAG” was 13400 fluorescence intensity (a.u.); that for “GTCTTATTGTGGTTGGGAGTTTAACGGTGTACCGAAGAAACGGAGTCACCTAGTGCAG” was 8780 fluorescence intensity (a.u.); that for “GTGTGTTGGTTGTCACAGTACTGTGTGGTGGTGGTGGAAGCGGAGTCACCTAGTGCAG” was 9220 fluorescence intensity (a.u.). For the sequence “GGGTGGGATTGGGATTGGGAAATGAATGAAGGGTTAGGATCGGAGTCACCTAGTGCAG”, the binding signal was 16400 fluorescence intensity (a.u.).

“TGTGGTGGCGAGCGGCACGGAGGCGGGGCGGTGGAGGGAGCGGAGTCACCTAGTGCAG”: the binding signal was 9670 fluorescence intensity (a.u.). The value for “CTCCGGTGGGTCGGGTCTGGGCGGGGTGCGCGTGGGGATGCGGAGTCACCTAGTGCAG” was 18200 fluorescence intensity (a.u.); that for “GCTGGCGCCGGAGAGAGAGAGTGGGTTGGTTGTAATAAATCGGAGTCACCTAGTGCAG” was 9290 fluorescence intensity (a.u.); that for “GGCGGCATCTCGCTCTACCGCGGGTGGGGCTTCGACTCCGCGGAGTCACCTAGTGCAG” was 12100 fluorescence intensity (a.u.). In the case of “TGTTGTTGACTTTTAAACACATGTTTGATCATTTGTCTTACGGAGTCACCTAGTGCAG”, the binding signal was 14600 fluorescence intensity (a.u.). The value for “GCCGCCGCCCGCCGCCGCCGAGACCGACCCGACCACGATGCGGAGTCACCTAGTGCAG” was 8960 fluorescence intensity (a.u.); that for “CTACACACAAACTTCCAACTTTTCTGTCACATCGTTCCAACGGAGTCACCTAGTGCAG” was 11900 fluorescence intensity (a.u.).

As for “CTATATCGCACGTACTCCGGTACCAACGATCCTATACCATCGGAGTCACCTAGTGCAG”, the binding signal was 9910 fluorescence intensity (a.u.). The value for “AGTACATGGGCTTTCCATAATTGGTTTATACGTGGTTATTCGGAGTCACCTAGTGCAG” was 8260 fluorescence intensity (a.u.).

“GATTTGGGTTGAAATATGATATGGGTTGGATTGGTTTGGACGGAGTCACCTAGTGCAG”: the binding signal is 16100 fluorescence intensity (a.u.). For “ACTACTCACTCTTCATTGCTTTTTTTTTTCTCTCTCTAGCCGGAGTCACCTAGTGCAG”, the binding signal was 9600 fluorescence intensity (a.u.). The value for “GGTTTTAAAGGGGTTCCATACACGTATGATAATAAGAGACCGGAGTCACCTAGTGCAG” was 8180 fluorescence intensity (a.u.). The value for “GTGATGTTCATGCGACAATGTGTTTCTTCCTGGACATATTCGGAGTCACCTAGTGCAG” was 8050 fluorescence intensity (a.u.); that for “ATCGGTGGTGGTGGTGGTGGTGGCCATGAGTCTCGTTTGACGGAGTCACCTAGTGCAG” was 27500 fluorescence intensity (a.u.).

As to “AAGATATTTTCAATGTATTTTTTTATTGTTGACTTTTAAACGGAGTCACCTAGTGCAG”, the binding signal is 9030 fluorescence intensity (a.u.). The value for “GGGGCTAGGGTTTGGGTGGGATCTCAGCCGTCGGATCTGACGGAGTCACCTAGTGCAG” was 17000 fluorescence intensity (a.u.). The value for “AGGCGGCGGGGTGGCGGTGGTGGTGGTGGTGGTGGTGATGCGGAGTCACCTAGTGCAG” was 19000 fluorescence intensity (a.u.); that for “TAACTTAACGTGATTTTCCTGTATGGACCTTAATTATGTTCGGAGTCACCTAGTGCAG” was 8580 fluorescence intensity (a.u.). The value for “ACCTCAACAAAAGCTTTGTAGTAGCTCTTAATTGTTGGGTCGGAGTCACCTAGTGCAG” was 8220 fluorescence intensity (a.u.); that for “GGTGGTTGGGTACTTGGGTTGGGTTTGGGTTTTTAGGTTTCGGAGTCACCTAGTGCAG” was 29100 fluorescence intensity (a.u.).

For the sequence “ACGGCACCTCATAGATTATTCCGTCCGTTCCAACAACCTCCGGAGTCACCTAGTGCAG”, the binding signal is 8320 fluorescence intensity (a.u.). The value for “TCCATCAGTTTTGTGAACTCTGTCTGTCACTCGCTCAGCACGGAGTCACCTAGTGCAG” was 8940 fluorescence intensity (a.u.).

On to “CTGCGGCGAGAGGTGGGAGGCGGGGCGGTTGTACGTGTGCCGGAGTCACCTAGTGCAG”, for which the binding signal is 11000 fluorescence intensity (a.u.).

Take “TGACTTTTTTAAATATGTTTGACCGTTCGTCTTATTGAAACGGAGTCACCTAGTGCAG”: the binding signal was 8190 fluorescence intensity (a.u.). The value for “GCACTACCTTCACCATTTTTTTTGATTTTTTTCTTTTTTTCGGAGTCACCTAGTGCAG” was 8270 fluorescence intensity (a.u.); that for “ACGCGCGCTACATTCTCCACCTCTCCACCATTCCAAACTGCGGAGTCACCTAGTGCAG” was 9850 fluorescence intensity (a.u.). The value for “GACACTGCCACCTCACTCTCCACTCCACTATATATACCCTCGGAGTCACCTAGTGCAG” was 12100 fluorescence intensity (a.u.); that for “CGTTCGCATCCACCACCAGTGCTCCGCCTGCCAGATCCATCGGAGTCACCTAGTGCAG” was 9140 fluorescence intensity (a.u.).

Regarding “AAGTGTTTTCGTTTTTTTTTCATTCGCTATTATTTTCTTTCGGAGTCACCTAGTGCAG”, the binding signal was 9660 fluorescence intensity (a.u.). For the sequence “CCCTTTCCTTTTCTTTTTTTTTCTCATTTTATCCACAATTCGGAGTCACCTAGTGCAG”, the binding signal was 9870 fluorescence intensity (a.u.).

As for “AAACAGTTTGACTTTGACTAAAGTTAAAACGTCTTATAACCGGAGTCACCTAGTGCAG”, the binding signal was 10900 fluorescence intensity (a.u.). Take “GCTTTCTGTGGTGCATTCTATATTTTTTATATATTATTATCGGAGTCACCTAGTGCAG”: the binding signal was 16400 fluorescence intensity (a.u.).

Source of the values: publication PMC7819943, “Rice protein-binding microarrays: a tool to detect cis-acting elements near promoter regions in rice”.
